Structures can show the parent of a compound that is named as a salt.
System: HL-1
Assay: relative cell viability (CellTiter-Glo) vs DMSO control (% of DMSO control); higher = more viable cells
In short: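 In 384-well plates, 1000 HL-1 mouse atrial cardiomyocytes per well were plated with compounds at 40, 200, 1000 or 5000 nM in 0.01% DMSO. Hypoxia at 1% O2 for 48 h began one day later and was followed by 24 h of reoxygenation, with parallel plates held in normoxia. CellTiter-Glo luminescence gave cell viability relative to vehicle-treated control cells.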

[1] = oxygen condition: hypoxia 48 h (1% O2) + reoxygenation 24 h, 40 nM
[2] = oxygen condition: hypoxia 48 h (1% O2) + reoxygenation 24 h, 200 nM
[3] = oxygen condition: hypoxia 48 h (1% O2) + reoxygenation 24 h, 1000 nM
[4] = oxygen condition: hypoxia 48 h (1% O2) + reoxygenation 24 h, 5000 nM
[5] = oxygen condition: normoxia 72 h, 40 nM
[6] = oxygen condition: normoxia 72 h, 200 nM
[7] = oxygen condition: normoxia 72 h, 1000 nM
[8] = oxygen condition: normoxia 72 h, 5000 nM

SMILES | relative cell viability [1] | relative cell viability [2] | relative cell viability [3] | relative cell viability [4] | relative cell viability [5] | relative cell viability [6] | relative cell viability [7] | relative cell viability [8]
Nc1c2c(nc3ccccc13)CCCC2 [Tacrine HCl] | 91.7 | 89.5 | 81.2 | 20.3 | 94.1 | 82.5 | 70.4 | 26.4
CC(=O)OCC(=O)[C@@]12N=C(C)O[C@@H]1C[C@H]1[C@@H]3CCC4=CC(=O)C=C[C@]4(C)[C@H]3[C@@H](O)C[C@@]12C [Deflazacort] | 90.6 | 90.3 | 97.1 | 77.3 | 89.6 | 92.4 | 95.6 | 99.2
CCOC(=O)C1=C(COCCN)NC(C)=C(C(=O)OC)C1c1ccccc1Cl (centres undefined) [Amlodipine besylate] | 88 | 102 | 102 | 105 | 103 | 105 | 106 | 102
CCOC(=O)C1=C(C)NC(C)=C(C(=O)OCC)C1c1ccccc1/C=C/C(=O)OC(C)(C)C [Lacidipine] | 109 | 102 | 100 | 102 | 106 | 104 | 106 | 106
CC(=O)[C@H]1CC[C@H]2[C@@H]3CC=C4C[C@@H](O)CC[C@]4(C)[C@H]3CC[C@]12C [Pregnenolone] | 100 | 103 | 106 | 117 | 101 | 101 | 105 | 107
CC(C)c1c(C(=O)Nc2ccccc2)c(-c2ccccc2)c(-c2ccc(F)cc2)n1CC[C@@H](O)C[C@@H](O)CC(=O)O [Atorvastatin calcium] | 107 | 95.8 | 102 | 41.7 | 96.4 | 98.8 | 81.6 | 19.9
C=C[C@H]1CN2CC[C@H]1C[C@H]2[C@H](O)c1ccnc2ccc(OC)cc12 [Quinine hydrochloride dihydrate] | 103 | 104 | 102 | 104 | 102 | 101 | 103 | 111
CC1=NN(c2ccccc2)C(=O)C1 [Edaravone] | 101 | 97.7 | 95.2 | 108 | 95.7 | 95.9 | 98.9 | 103
OCCN1C[C@H](O)[C@@H](O)[C@H](O)[C@H]1CO [Miglitol] | 104 | 104 | 119 | 108 | 101 | 102 | 106 | 117
Cn1c([N+](=O)[O-])cnc1COC(N)=O [Ronidazole] | 107 | 112 | 106 | 118 | 112 | 113 | 121 | 110
CC1CC(OC(=O)C(O)c2ccccc2)CC(C)(C)C1 (centres undefined) [Cyclandelate] | 104 | 106 | 106 | 118 | 103 | 108 | 110 | 115
CNCC[C@H](Oc1cccc2ccccc12)c1cccs1 [Duloxetine HCl] | 92 | 96 | 99.8 | 92.8 | 89.9 | 94.3 | 106 | 104
N=C(N)NC(=O)c1nc(Cl)c(N)nc1N [Amiloride hydrochloride] | 103 | 105 | 100 | 110 | 106 | 105 | 96.6 | 109
CCOC(=O)C1=C(COCCN)NC(C)=C(C(=O)OC)C1c1ccccc1Cl (centres undefined) [Amlodipine] | 102 | 101 | 113 | 100 | 107 | 107 | 93.2 | 106
CNC[C@H](O)c1cccc(O)c1 [Phenylephrine HCl] | 110 | 108 | 102 | 109 | 110 | 108 | 117 | 118
O=c1c(-c2ccc(O)cc2)coc2cc(O)ccc12 [Daidzein] | 107 | 102 | 105 | 113 | 107 | 107 | 105 | 118
CC(=O)[C@H]1CC[C@H]2[C@@H]3CCC4=CC(=O)CC[C@]4(C)[C@H]3CC[C@]12C [Progesterone] | 109 | 105 | 103 | 116 | 111 | 111 | 111 | 116

SMILES | relative cell viability [1] | relative cell viability [2] | relative cell viability [3] | relative cell viability [4] | relative cell viability [5] | relative cell viability [6] | relative cell viability [7] | relative cell viability [8]
Cc1nc2c([nH]1)-c1ccccc1N(C(=O)c1ccc(NC(=O)c3ccccc3-c3ccccc3)cc1)CC2 [Conivaptan HCl] | 100 | 98.8 | 46.4 | 47.7 | 98 | 84.2 | 89.2 | 36.5
O=C(O)[C@H](CC(=O)N1C[C@H]2CCCC[C@H]2C1)Cc1ccccc1 [Mitiglinide calcium] | 108 | 101 | 99.7 | 108 | 101 | 102 | 104 | 110
CC[C@H](C)C(=O)O[C@H]1C[C@H](O)C=C2C=C[C@H](C)[C@H](CC[C@@H](O)C[C@@H](O)CC(=O)O)[C@H]21 [Pravastatin sodium] | 99.1 | 94.4 | 84.7 | 19.8 | 96.8 | 95.9 | 70.7 | 6.81
CN(C(=O)CN(CCO)CC(=O)N(C)C(C)(C)Cc1ccccc1)C(C)(C)Cc1ccccc1 [Oxethazaine] | 102 | 103 | 106 | 115 | 99.2 | 103 | 97.9 | 128
Cc1[nH]c(=O)c(C#N)cc1-c1ccncc1 [Milrinone] | 102 | 106 | 105 | 111 | 99.8 | 108 | 99.1 | 113
NC(=O)c1ncn([C@@H]2O[C@H](CO)[C@@H](O)[C@H]2O)n1 [Ribavirin] | 102 | 96.2 | 108 | 101 | 100 | 104 | 109 | 107
CC1COc2c(N3CCN(C)CC3)c(F)cc3c(=O)c(C(=O)O)cn1c23 (centres undefined) [Ofloxacin] | 99.3 | 99.8 | 97.8 | 108 | 98.5 | 97.3 | 62.4 | 115
CC(C)NCC(O)COc1ccc(COCCOC(C)C)cc1 (centres undefined) [Bisoprolol] | 93.2 | 103 | 87.2 | 101 | 90.8 | 101 | 85.4 | 108
CC1(C)S[C@@H]2[C@H](NC(=O)[C@H](NC(=O)N3CCNC3=O)c3ccccc3)C(=O)N2[C@H]1C(=O)O [Azlocillin sodium salt] | 102 | 102 | 106 | 110 | 101 | 104 | 112 | 116
COC(=O)[C@H](Cc1ccccc1)NC(=O)[C@@H](N)CC(=O)O [Aspartame] | 100 | 98 | 103 | 106 | 96.5 | 102 | 100 | 98.1
C=CCc1cc(OC)c(O)c(C(=O)NCCO)c1 [Alibendol] | 103 | 102 | 108 | 113 | 101 | 104 | 112 | 115
CC[C@H]1OC(=O)C[C@@H](O)[C@H](C)[C@@H](O[C@@H]2O[C@H](C)[C@@H](O[C@H]3C[C@@](C)(O)[C@@H](O)[C@H](C)O3)[C@H](N(C)C)[C@H]2O)[C@@H](CC=O)C[C@@H](C)C(=O)/C=C/C(C)=C/[C@@H]1CO[C@@H]1O[C@H](C)[C@@H](O)[C@@H](OC)[C@H]1OC [Tylosin tartrate] | 102 | 108 | 99.4 | 99 | 101 | 92.6 | 100 | 91.8
CCCN[C@H]1CCc2nc(N)sc2C1 [Pramipexole] | 103 | 103 | 101 | 108 | 98.2 | 98.9 | 107 | 108
Nc1ccc(/N=N/c2ccccc2)c(N)n1 [Phenazopyridine HCl] | 103 | 98.3 | 101 | 112 | 104 | 103 | 114 | 108
CCCCOc1ccc(CC(=O)NO)cc1 [Bufexamac] | 109 | 100 | 111 | 117 | 105 | 107 | 107 | 110
CC[C@H]1OC(=O)[C@H](C)[C@@H](O[C@H]2C[C@@](C)(OC)[C@@H](O)[C@H](C)O2)[C@H](C)[C@@H](O[C@@H]2O[C@H](C)C[C@H](N(C)C)[C@H]2O)[C@](C)(OC)C[C@@H](C)C(=O)[C@H](C)[C@@H](O)[C@]1(C)O [Clarithromycin] | 101 | 101 | 105 | 105 | 100 | 100 | 107 | 108
